PubChem BioAssay (NCI)
Several values for one entry are separate records, joined by “and”; a condition that tells them apart may be missing. Identical values can stand only once. This is part of a sample that, as a whole, favours compounds with a hit. Of some 83,000 tested, about 20% had one in any assay.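 Interpretation: 100, growth as untreated; towards 0, rising growth inhibition; 0, no net growth; 0 to -100, cell death. Compounds scoring below 10 were considered active.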 Activity calls are given as the source filed them.

Tests used:
Test in all cases: NCI-60 one-dose screen, 48 h (100 = growth as untreated, 0 = no growth, -100 = all killed)
MOLT-4 leukemia = conditions: 10 µM
SR leukemia = conditions: 10 µM
RPMI-8226 leukemia = conditions: 10 µM
OVCAR-8 ovarian = conditions: 10 µM
OVCAR-5 ovarian = conditions: 10 µM
OVCAR-4 ovarian = conditions: 10 µM
SK-OV-3 ovarian = conditions: 10 µM
IGROV1 ovarian = conditions: 10 µM
HS 578T breast = conditions: 10 µM
NCI/ADR-RES ovarian = conditions: 10 µM
T-47D breast = conditions: 10 µM
BT-549 breast = conditions: 10 µM
MDA-MB-435 melanoma = conditions: 10 µM
SW-620 colon = conditions: 10 µM
HCT-116 colon = conditions: 10 µM
HCC-2998 colon = conditions: 10 µM
KM12 colon = conditions: 10 µM
MCF7 breast = conditions: 10 µM unless noted
OVCAR-3 ovarian = conditions: 10 µM

Measured: growth

ClCc1ccc2ccccc2n1
inactive: MOLT-4 leukemia 81.3% | SR leukemia 88.2% | RPMI-8226 leukemia 98.6% | OVCAR-8 ovarian 101% | OVCAR-5 ovarian 83.4% | OVCAR-4 ovarian 101% | SK-OV-3 ovarian 113% | IGROV1 ovarian 78.2% | HS 578T breast 97.4% | NCI/ADR-RES ovarian 98.4% | T-47D breast 87% | BT-549 breast 102% | MDA-MB-435 melanoma 93.9% | SW-620 colon 114% | HCT-116 colon 91.1% | HCC-2998 colon 105% | KM12 colon 103%

O=[N+]([O-])/C=C\c1ccc2c(c1)OCO2
inactive: MOLT-4 leukemia 75.9% | SR leukemia 34.4% | RPMI-8226 leukemia 10.2% | OVCAR-8 ovarian 89.9% | OVCAR-5 ovarian 91.5% | OVCAR-4 ovarian 76.9% | SK-OV-3 ovarian 101% | IGROV1 ovarian 27.6% | HS 578T breast 87.4% | NCI/ADR-RES ovarian 98.5% | T-47D breast 75.3% | BT-549 breast 91.7% | SW-620 colon 43.2% | HCC-2998 colon 52.6% | KM12 colon 38.3%
active: MDA-MB-435 melanoma -14.8% | MCF7 breast -10.9% | HCT-116 colon -20%

O=C(CCl)Nc1ccc(Cl)cc1
inactive: MOLT-4 leukemia 32.8% | SR leukemia 29.6% | RPMI-8226 leukemia 60.4% | OVCAR-8 ovarian 53.3% | OVCAR-5 ovarian 53.5% | OVCAR-4 ovarian 17.6% | SK-OV-3 ovarian 85.8% | NCI/ADR-RES ovarian 68.3% | T-47D breast 56% | MDA-MB-435 melanoma 48.5% | SW-620 colon 39.7% | HCT-116 colon 18.9% | HCC-2998 colon 98.3% | KM12 colon 67.8%
active: IGROV1 ovarian -4.08% | OVCAR-3 ovarian 0.0428%

COC12c3c(C)cc(O)c4c(=O)occ(c34)C(=O)C1C13COC(=O)c4c(O)cc(C)c(c41)C(=O)C2C3OC(C)=O (stereo unspecified)
inactive: MOLT-4 leukemia 102% | SR leukemia 92.4% | RPMI-8226 leukemia 90.6% | OVCAR-8 ovarian 105% | OVCAR-5 ovarian 91.4% | OVCAR-4 ovarian 100% | SK-OV-3 ovarian 93.4% | OVCAR-3 ovarian 105% | HS 578T breast 112% | NCI/ADR-RES ovarian 97.1% | T-47D breast 94% | BT-549 breast 96.2% | MDA-MB-435 melanoma 173% | SW-620 colon 99.7% | HCT-116 colon 99.1% | HCC-2998 colon 97.3%

CC(=O)[O][Hg][c]1c(C)c(C)cc(C)c1C
inactive: OVCAR-8 ovarian 15.3% | SK-OV-3 ovarian 97.5% | NCI/ADR-RES ovarian 78.1% | HCC-2998 colon 12.5% | KM12 colon 50.5%
active: MOLT-4 leukemia -5.69% | SR leukemia -27.6% | RPMI-8226 leukemia 7.45% | OVCAR-5 ovarian -9.8% | OVCAR-4 ovarian -93.2% | IGROV1 ovarian -73.2% | HS 578T breast -1.53% | T-47D breast -27.8% | BT-549 breast -70.4% | MDA-MB-435 melanoma -91.4% | SW-620 colon -93.5% | HCT-116 colon -98.8%

COc1ccccc1[As]=[As]c1ccccc1OC (stereo unspecified)
active: MOLT-4 leukemia -9.7% | SR leukemia -2.26% | RPMI-8226 leukemia -15.1% | OVCAR-8 ovarian -83.1% | OVCAR-5 ovarian -93.2% | OVCAR-4 ovarian -85.1% | SK-OV-3 ovarian -99.7% | IGROV1 ovarian -76.9% | HS 578T breast -11.6% | NCI/ADR-RES ovarian -72% | T-47D breast -47.2% | BT-549 breast -91.9% | MDA-MB-435 melanoma -73.2% | SW-620 colon -66.3% | MCF7 breast -38.3% | HCT-116 colon -71.3% | HCC-2998 colon -98.2%

CS(=N)(=O)CCC(N)C(=O)O (stereo unspecified)
inactive: MOLT-4 leukemia 112% | SR leukemia 99.9% | RPMI-8226 leukemia 107% | OVCAR-8 ovarian 98% | OVCAR-5 ovarian 85.3% | OVCAR-4 ovarian 104% | SK-OV-3 ovarian 108% | IGROV1 ovarian 87.5% | HS 578T breast 104% | NCI/ADR-RES ovarian 100% | T-47D breast 111% | BT-549 breast 99.2% | MDA-MB-435 melanoma 99.8% | SW-620 colon 103% | MCF7 breast 101% | HCT-116 colon 97.1% | HCC-2998 colon 92.7% | KM12 colon 115%

O=C(O)c1cc(Cc2ccc(O)c(C(=O)O)c2)ccc1O (tested in a mixture with another compound)
active: RPMI-8226 leukemia -5.46% | IGROV1 ovarian -81.4%
inactive: MOLT-4 leukemia 54.3% | SR leukemia 80.4% | OVCAR-8 ovarian 68.1% | OVCAR-5 ovarian 65.1% | OVCAR-4 ovarian 66.9% | SK-OV-3 ovarian 95.4% | HS 578T breast 72.6% | NCI/ADR-RES ovarian 75.7% | T-47D breast 53.1% | BT-549 breast 73.8% | MDA-MB-435 melanoma 72.7% | SW-620 colon 64.6% | MCF7 breast 46.4% | HCT-116 colon 45.1% | HCC-2998 colon 53.9% | KM12 colon 65.9%

CCCCCCCC[N+]12CN3CN(CN(C3)C1)C2
inactive: MOLT-4 leukemia 120% | SR leukemia 92.7% | RPMI-8226 leukemia 90.1% | OVCAR-8 ovarian 101% | OVCAR-5 ovarian 96.5% | OVCAR-4 ovarian 99.2% | SK-OV-3 ovarian 103% | IGROV1 ovarian 108% | HS 578T breast 92.4% | NCI/ADR-RES ovarian 98.9% | BT-549 breast 94.4% | MDA-MB-435 melanoma 95% | SW-620 colon 89.7% | HCT-116 colon 93.6% | HCC-2998 colon 98.3% | KM12 colon 98.4%

NC(Cc1ccccc1)c1ccccc1 (stereo unspecified)
inactive: MOLT-4 leukemia 116% and 94.2% | SR leukemia 99.9% and 93.7% | RPMI-8226 leukemia 111% and 100% | OVCAR-8 ovarian 104% and 108% | OVCAR-5 ovarian 98.5% and 96.1% | OVCAR-4 ovarian 103% and 112% | SK-OV-3 ovarian 101% and 103% | IGROV1 ovarian 107% and 101% | HS 578T breast 98.9% and 119% | NCI/ADR-RES ovarian 106% and 102% | T-47D breast 95.7% and 101% | BT-549 breast 91.1% and 89.4% | MDA-MB-435 melanoma 106% and 102% | SW-620 colon 112% and 104% | HCT-116 colon 99.7% and 98.4% | HCC-2998 colon 105% and 102%

CC/C(=C/c1ccc(OC)cc1)[N+](=O)[O-]
inactive: OVCAR-5 ovarian 10.9% | OVCAR-4 ovarian 62% | SK-OV-3 ovarian 104% | IGROV1 ovarian 11.7% | HS 578T breast 90.2% | NCI/ADR-RES ovarian 30.3% | MDA-MB-435 melanoma 15.1% | HCC-2998 colon 85.1% | KM12 colon 33.8%
active: MOLT-4 leukemia 3.8% | SR leukemia 1.84% | RPMI-8226 leukemia -8.7% | OVCAR-8 ovarian 1.78% | T-47D breast -43.7% | BT-549 breast -34.5% | SW-620 colon -76.8% | MCF7 breast -41.5% | HCT-116 colon -81.3%

COc1cc(/C=C(/C)[N+](=O)[O-])ccc1O
inactive: OVCAR-8 ovarian 37.5% and 27.1% | OVCAR-5 ovarian 83.5% and 60.3% | OVCAR-4 ovarian 50.6% | SK-OV-3 ovarian 92.5% and 90.2% | IGROV1 ovarian 26.4% and 21.3% | BT-549 breast 79.5% and 95.1% | HCC-2998 colon 30.3% and 87.3%
active: MOLT-4 leukemia -3.07% and 1.18% | SR leukemia -14.7% and -4.36% | RPMI-8226 leukemia -21.5% | T-47D breast -22.6% and -40.3% | MDA-MB-435 melanoma 6.19% | SW-620 colon -68% and -56.1% | MCF7 breast 9.25% and 1.76% | HCT-116 colon -56% and -35.4%
48.5% (inactive) and -8.96% (active): HS 578T breast
62.4% (inactive) and -17.5% (active): NCI/ADR-RES ovarian

COc1cc(/C=C/[N+](=O)[O-])cc(Br)c1OC
inactive: MOLT-4 leukemia 10% | OVCAR-8 ovarian 31.2% | OVCAR-5 ovarian 65.4% | OVCAR-4 ovarian 60.3% | SK-OV-3 ovarian 94.7% | OVCAR-3 ovarian 69.9% | NCI/ADR-RES ovarian 60.2% | T-47D breast 16.3% | MDA-MB-435 melanoma 11%
active: SR leukemia -5.8% | RPMI-8226 leukemia -15.7% | IGROV1 ovarian 1.74% | BT-549 breast 8.15% | MCF7 breast 8.38% | HCT-116 colon -91.7% | HCC-2998 colon -90.9%

Oc1c(Cl)cc(Cl)c2ccccc12.[Cu+2]
inactive: MOLT-4 leukemia 70.7% | SR leukemia 31.4% | OVCAR-8 ovarian 83% | OVCAR-5 ovarian 127% | OVCAR-4 ovarian 55.8% | SK-OV-3 ovarian 87.2% | IGROV1 ovarian 74.8% | HS 578T breast 88.9% | NCI/ADR-RES ovarian 91.9% | T-47D breast 82.9% | BT-549 breast 106% | SW-620 colon 88.3% | MCF7 breast 74.3% | HCT-116 colon 71.8% | HCC-2998 colon 86%
active: MDA-MB-435 melanoma -83.4%

C=C1C(=O)O[C@@H]2C[C@@H](C)[C@@H]3C=CC(=O)[C@@]3(C)[C@@H](O)[C@H]12
inactive: SK-OV-3 ovarian 11.5% | HS 578T breast 18.2% | NCI/ADR-RES ovarian 12.9%
active: MOLT-4 leukemia -48.5% | SR leukemia -11.7% | RPMI-8226 leukemia -52.3% | OVCAR-5 ovarian 5.71% | OVCAR-4 ovarian -36.6% | IGROV1 ovarian -90.5% | OVCAR-3 ovarian -100% | T-47D breast -58.1% | BT-549 breast -85.1% | MDA-MB-435 melanoma -88.2% | SW-620 colon -30.5% | MCF7 breast -4.11% | HCT-116 colon -93.5% | HCC-2998 colon -97.7% | KM12 colon -84.3%

C[C@]12CC[C@H]3[C@@H](CCC4=CC(=O)CC[C@@H]43)[C@@H]1CC[C@@H]2OC(=O)N(CCCl)N=O
active: RPMI-8226 leukemia 5.42% | IGROV1 ovarian -2.36%
inactive: MOLT-4 leukemia 12.8% | OVCAR-8 ovarian 54.3% | OVCAR-5 ovarian 108% | OVCAR-4 ovarian 84.8% | SK-OV-3 ovarian 46.7% | OVCAR-3 ovarian 89.9% | HS 578T breast 69.7% | NCI/ADR-RES ovarian 49% | T-47D breast 54.2% | BT-549 breast 66.6% | MDA-MB-435 melanoma 68.5% | SW-620 colon 52.5% | MCF7 breast 58.4% | HCT-116 colon 51.7% | HCC-2998 colon 58.1% | KM12 colon 28.2%

NNc1ccccc1
inactive: MOLT-4 leukemia 73.1% | SR leukemia 53% | OVCAR-8 ovarian 100% | OVCAR-5 ovarian 90.2% | OVCAR-4 ovarian 102% | SK-OV-3 ovarian 99.6% | IGROV1 ovarian 88.4% | HS 578T breast 109% | NCI/ADR-RES ovarian 83.1% | T-47D breast 53.9% | MDA-MB-435 melanoma 88.6% | SW-620 colon 64.5% | HCT-116 colon 78.4% | HCC-2998 colon 104%
